# Rows were chosen to be rich in hits. Some 2.4% of all compounds tested hit in one or more screens of this group.
# D2 ag-1: activates the human D2 dopamine receptor. HEK293 T-REx D2 cells, calcium flux agonist mode. activation, % at 2 µM. actives 0.53% (n = 340,000). P14416;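 active = activation over 3 SD above normal in the single-dose calcium agonist read, cut at about 30% in these data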
# Target sequence (P14416 whole entry, looked up): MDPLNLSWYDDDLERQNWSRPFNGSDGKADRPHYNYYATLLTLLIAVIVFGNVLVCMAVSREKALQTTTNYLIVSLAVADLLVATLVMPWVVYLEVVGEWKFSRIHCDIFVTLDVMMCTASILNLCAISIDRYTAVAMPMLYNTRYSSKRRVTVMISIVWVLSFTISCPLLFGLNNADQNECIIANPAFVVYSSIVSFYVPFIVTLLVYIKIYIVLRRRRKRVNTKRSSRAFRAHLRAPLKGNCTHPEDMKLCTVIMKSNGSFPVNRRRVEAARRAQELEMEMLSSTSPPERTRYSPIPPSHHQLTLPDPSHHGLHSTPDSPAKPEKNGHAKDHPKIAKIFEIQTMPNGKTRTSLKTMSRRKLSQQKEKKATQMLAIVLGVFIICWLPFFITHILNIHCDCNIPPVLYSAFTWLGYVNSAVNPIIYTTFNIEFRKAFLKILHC
#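 Agonism is scored from calcium flux in a force-coupled, inducible HEK293 cell line expressing D2, read kinetically for 180 s after compound addition against dopamine controls.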
# D2 antagonist: antagonizes the human D2 dopamine receptor. P14416. actives 2% (n = 340,000). inhibition, % at 10 µM. AID 485344. HEK293 TREx D2 cells, calcium flux, dopamine EC80; in the data active = inhibition above about 30%; inactive = below that, where a call was filed
#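 Calcium mobilization kinetics were recorded at 1 s intervals in tetracycline-induced HEK293 T-REx D2 cells, first for 180 s after compound addition and then 180 s after EC80 dopamine.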
# D2 PAM-1: D2 dopamine receptor (human) potentiation. HEK293 T-REx D2, calcium flux, EC20 dopamine potentiation. potentiation, % at 10 µM. actives 0.34% (n = 340,000). AID 485347;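 active = potentiation over 3 SD above the plate norm, cut at about 30% in these data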
#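 Tetracycline-induced HEK293 T-REx cells force-coupled to calcium signalling expressed D2; compounds were pin-added after a 10 s baseline, read kinetically 180 s, then an EC20 dopamine challenge followed with a further 180 s calcium read.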
# D2 ag-2: human D2 receptor agonism in beta-arrestin assay. P14416. actives 0.084% (n = 360,000). DiscoveRx PathHunter D2 beta-arrestin, luminescence, 90 min; 100% = 57 uM dopamine signal. activation, % (test concentration not listed). AID 624465; in the data active = activation above about 40%; inconclusive = between about 15% and that limit
#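 Agonist mode: compounds alone added to overnight-plated D2 PathHunter cells for 90 min at 37 C, with 57 uM final dopamine (EC100) defining full response. Beta-arrestin recruitment detected by chemiluminescent reagent, read after 1 h at ambient temperature.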
# D2 PAM-2: positive allosteric modulators of human D2 dopamine receptor. P14416. DiscoveRx D2 beta-arrestin cells, luminescence, 90 min; 100% = 57 uM dopamine signal. potentiation, % (concentration not given with the values). actives 0.23% (n = 360,000); in the data active = potentiation above about 50%; inconclusive = mostly about 30% to 49%
#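 PathHunter beta-arrestin assay in DiscoveRx D2 cells. Compounds were added with an EC20 of dopamine (50 nM final) for 90 min at 37 deg C. Luminescence was read 1 h after detection reagent, with 57 uM dopamine as the EC100 control.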
# Numbers stand for hits; n = inactive; u = inconclusive; x = no result given.
SMILES,D2 ag-1,D2 antagonist,D2 PAM-1,D2 ag-2,D2 PAM-2
CCCn1c(SCC(O)c2cccc(OC)c2)nc2ccccc21 (stereo not given),n,x,n,x,x
COc1ccc(NC(=O)CCc2c(C)nn(-c3ccc(N4CCCCC4)nn3)c2C)cc1Cl,n,x,n,x,x
COc1ccccc1NC(=O)NCCN1CCN(c2cccc(Cl)c2)CC1,n,53,n,n,n
CC1CN(C(=O)c2cc3ccccc3cc2O)CC(C)O1 (stereo not given),x,x,x,n,n
CCC(C)c1ccccc1OCCCN(C)Cc1ccccc1 (stereo not given),n,35,n,n,n
CCC1=C(OC(=O)N(CC)CC)N2C(=O)OC(=NCC(=O)OC)[C@]2(Cc2ccccc2)[C@H]2C1=CC[C@H]1C(=O)NC(=O)[C@H]12,n,53.2,n,n,n
O=C(CSc1nc(O)c(C2CCCCC2)c(=O)[nH]1)N1CCOCC1,n,43,n,n,n
Cc1nn(-c2ccccc2)c(C)c1/C=C/C(=O)OCC(=O)Nc1ncc(Cl)cc1Cl,n,n,n,n,n
CC/C(=N\NC(=O)COc1ccc(Br)cc1)c1ccc(OC)c(OC)c1,x,x,x,n,n
Cc1ccccc1N1CCN(CCCCN2C(=O)C3CCCN3C2=O)CC1 (stereo not given),n,58.9,n,n,n
O=c1c2ccccc2nnn1CSc1ccc2c(c1)OCCO2,n,n,43.4,n,n
Fc1ccc(-n2cc(-c3ccccc3)c3c(N4CCOCC4)ncnc32)cc1,n,n,n,u,n
O=C(CCNS(=O)(=O)c1ccc(OC(F)(F)F)cc1)NCCc1c[nH]c2ccccc12,n,40,n,n,n
O=C(NNC(=O)c1ccccc1Br)c1ccccc1Cl,n,n,n,n,n
Cc1ccc(NC(=O)c2cccc(S(=O)(=O)N3CCc4ccccc4C3)c2)nc1,n,30.5,n,n,n
COC(=O)c1cc2sccc2n1Cc1c(C)cc(C)cc1C,n,x,n,x,x
COCCCNCCOc1ccccc1-c1ccccc1,n,92.5,n,n,n
COc1cc(NS(=O)(=O)c2ccc(NC(=O)/C(=C\c3ccccc3OC)NC(=O)c3ccccc3)cc2)nc(OC)n1,n,32,n,n,n
CCOc1cccc(-c2c(C(=O)N/N=C/c3sccc3C)nnn2-c2nonc2N)c1,n,n,n,n,n
O=C(NC1CCCC1)c1cc(-c2ccc(Cl)cc2Cl)on1,n,30.8,n,n,n
CCOc1ccccc1CNS(=O)(=O)c1cc2c(cc1C)NC(=O)CO2,n,x,n,x,x
CC(C)NC[C@H](O)c1ccc(O)c(O)c1,n,n,n,n,n
COCCc1ccc(OC2(C)CCN(Cc3cccn3-c3nccs3)C2)cc1 (stereo not given),x,x,x,n,n
O=C(CN1CCN(Cc2ccccc2)CC1)NCCNc1ccc([N+](=O)[O-])cn1,n,n,n,n,n
O=C(CC1SC(N2CCCC2)=NC1=O)Nc1ccc(C(=O)NCc2ccccc2F)cc1 (stereo not given),x,x,x,n,n
SMILES,D2 ag-1,D2 antagonist,D2 PAM-1,D2 ag-2,D2 PAM-2
COc1cccc(NC(=O)/C=C/c2ccc([N+](=O)[O-])cc2)c1,n,45,n,n,n
CCOC(=O)c1cc(S(=O)(=O)Nc2ccc(OC)c(Cl)c2)[nH]n1,n,x,n,x,x
CC(OC(=O)c1ccc(NC(=O)CC#N)cc1)C(=O)NCCC1=CCCCC1 (stereo not given),n,38,n,n,n
OC(COc1ccccc1)CN1CCN(CC(O)COc2ccccc2)CC1 (stereo not given),n,30,n,n,n
COc1ccc(OC)c(NC(=O)CSC2=Nc3ccccc3C3=NC(CCC(=O)NCCc4ccccc4)C(=O)N23)c1 (stereo not given),n,x,n,x,x
O=C(OCc1nnc(-c2ccc([N+](=O)[O-])cc2)o1)C1CCN(C(=O)c2ccc(Cl)cc2)CC1,n,n,n,n,n
CCCCN(CC)Cc1c(O)ccc2c(-c3ccccc3)cc(=O)oc12,n,n,n,n,n
CCOc1ccc(CCn2c(-c3ccco3)nc3ccccc3c2=O)cc1OCC,n,36,n,n,n
COc1cccc(C(=O)O/N=C(\N)c2ccccn2)c1,n,n,n,n,55.4
COc1ccc(CCNC(=O)CSc2nc3ccccc3o2)cc1,n,39.2,n,n,n
COc1ccccc1OC1OC2COC(c3ccco3)OC2C(O)C1NC(C)=O (stereo not given),n,n,n,n,n

# Screening data from PubChem BioAssay.
